Experimental data taken from PubChem BioAssay (NCATS).
Values without a mark were called inactive. Records with an inconclusive call do not appear. Calls of active or inactive are those of the source. Unless noted, calls come from the whole dose curve; as a rule, active = well fitted curve in the direction sought with a large enough effect; inconclusive = small, poorly fitted or top-dose-only effect, or another doubt; inactive = no such curve, though single readings can be large; an effect the other way counts as inactive or inconclusive.

Key:
[1] = target: Cytochrome P450 1A2 (Homo sapiens) (UniProt P05177); assay: p450-cyp1a2 (AID 410; calls by dose curve)
Procedure, shortened: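 Inhibition was calculated relative to 57 uM furafylline (full inhibition). The reaction used human CYP1A2 at 20nM with Luciferin-ME at its Km, 100uM, driven by an NADPH-regenerating system for 60 min at room temperature.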

[2] = target: Mitogen-activated protein kinase 10 (Mus musculus) (UniProt Q61831); assay: JNK3 AlphaScreen Assay (AID 530; active = well fitted curve in either direction with a large enough effect, not every such curve was filed as active;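 note: kinase came from lysate of stimulated human HepG2 cells; signal reports phosphorylation of biotinylated GST-cJun 1-79 at Ser73 with 10 µM ATP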)
Procedure, shortened: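 qHTS format: compounds tested as titrations against IL-1beta/TNF-alpha-activated HepG2 lysate JNK3 with biotin-GST-cJun substrate and 10 uM ATP at room temperature. Loss of anti-phospho-cJun AlphaScreen signal indicates inhibition.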

[3] = target: 3',5'-cyclic-AMP phosphodiesterase 4B (Homo sapiens) (UniProt Q07343); assay: qHTS Assay for Inhibitors of PDE-IV (AID 607; active = well fitted activation curve with a large enough effect in the main read-out, with a control signal flat, not every such curve was filed as active)
Procedure, shortened: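 HEK293 ACTOne cells with CNG channel (1000/well), endogenous PDE4; membrane potential dye, compounds up to 22.9 uM final. Fluorescence Ex 535/Em 590; RO 20-1724 (100 uM final) as reference.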

[4] = target: alpha-glucosidase (Oryza sativa, rice) (UniProt Q653V4); assay: Counterscreen for Glucocerebrosidase Inhibitors: qHTS Assay for Rice alpha-Glucosidase at pH 5.0 (AID 997)
Procedure, shortened: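 Rice alpha-glucosidase (4 nM final) with 400 uM 4-methylumbelliferyl-alpha-D-glucopyranoside in citrate buffer pH 5.0, 20 min at room temperature, stopped at pH 10; fluorescence 365/440 nm, compounds 0.7 nM–77 uM, AC50 from Hill fits.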

[5] = S16 Schwann cell PMP22 intronic element beta-lactamase assay (AID 624044; calls by dose curve; note: nearly all actives have a fitted effect of over 15% in size); settings: S16 rat Schwann cells, PMP22 element beta-lactamase FRET, 24 h; ratio activity, negative = inhibition: at 38.3 µM (top of the series)
Procedure, shortened: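 Rat S16 Schwann cells with beta-Lac driven by a PMP22 intronic element, compound-treated 24 h at 37 °C. LiveBLAzer FRET B/G read: 460 nm normalized to potassium clavulanate vs DMSO; 535 nm FRET as viability; concentration-effect curves classified.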

3D7 = assay: qHTS profiling for inhibitors of Plasmodium falciparum proliferation (AID 504749); note: nearly all actives have a fitted effect of over 60% in size; note: potency is the fitted concentration of half-maximal effect; settings: P. falciparum in erythrocytes, SYBR Green DNA, 72 h; series mostly up to 28.7 µM
Procedure, shortened: (§1)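 Readout was DNA-dye fluorescence from lysed cultures, ex 485/em 535 nm. Parasitized red cells had grown 72 h with compound; data scaled between 0.29 uM artemisinin and DMSO wells and corrected using vehicle-only plates.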

7G8 = assay: as above; settings: P. falciparum in erythrocytes, SYBR Green DNA, 72 h; series mostly up to 28.7 µM
Procedure, shortened: as §1

AA1029 = assay: as above; settings: P. falciparum in erythrocytes, SYBR Green DNA, 72 h; series mostly up to 28.7 µM
Procedure, shortened: as §1

AS120 = assay: as above; settings: P. falciparum in erythrocytes, SYBR Green DNA, 72 h; series mostly up to 28.7 µM
Procedure, shortened: as §1

ATS189 = assay: as above; settings: P. falciparum in erythrocytes, SYBR Green DNA, 72 h; series mostly up to 28.7 µM
Procedure, shortened: as §1

ATS95 = assay: as above; settings: P. falciparum in erythrocytes, SYBR Green DNA, 72 h; series mostly up to 28.7 µM
Procedure, shortened: as §1

C2A = assay: as above; settings: P. falciparum in erythrocytes, SYBR Green DNA, 72 h; series mostly up to 28.7 µM
Procedure, shortened: as §1

CP185 = assay: as above; settings: P. falciparum in erythrocytes, SYBR Green DNA, 72 h; series mostly up to 28.7 µM
Procedure, shortened: as §1

CP191 = assay: as above; settings: P. falciparum in erythrocytes, SYBR Green DNA, 72 h; series mostly up to 28.7 µM
Procedure, shortened: as §1

CP192 = assay: as above; settings: P. falciparum in erythrocytes, SYBR Green DNA, 72 h; series mostly up to 28.7 µM
Procedure, shortened: as §1

CP194 = assay: as above; settings: P. falciparum in erythrocytes, SYBR Green DNA, 72 h; series mostly up to 28.7 µM
Procedure, shortened: as §1

CP201 = assay: as above; settings: P. falciparum in erythrocytes, SYBR Green DNA, 72 h; series mostly up to 28.7 µM
Procedure, shortened: as §1

CP203 = assay: as above; settings: P. falciparum in erythrocytes, SYBR Green DNA, 72 h; series mostly up to 28.7 µM
Procedure, shortened: as §1

CP211 = assay: as above; settings: P. falciparum in erythrocytes, SYBR Green DNA, 72 h; series mostly up to 28.7 µM
Procedure, shortened: as §1

CP215 = assay: as above; settings: P. falciparum in erythrocytes, SYBR Green DNA, 72 h; series mostly up to 28.7 µM
Procedure, shortened: as §1

CP217 = assay: as above; settings: P. falciparum in erythrocytes, SYBR Green DNA, 72 h; series mostly up to 28.7 µM
Procedure, shortened: as §1

CP237 = assay: as above; settings: P. falciparum in erythrocytes, SYBR Green DNA, 72 h; series mostly up to 28.7 µM
Procedure, shortened: as §1

CP238 = assay: as above; settings: P. falciparum in erythrocytes, SYBR Green DNA, 72 h; series mostly up to 28.7 µM
Procedure, shortened: as §1

CP247 = assay: as above; settings: P. falciparum in erythrocytes, SYBR Green DNA, 72 h; series mostly up to 28.7 µM
Procedure, shortened: as §1

CP250 = assay: as above; settings: P. falciparum in erythrocytes, SYBR Green DNA, 72 h; series mostly up to 28.7 µM
Procedure, shortened: as §1

CP252 = assay: as above; settings: P. falciparum in erythrocytes, SYBR Green DNA, 72 h; series mostly up to 28.7 µM
Procedure, shortened: as §1

CP256 = assay: as above; settings: P. falciparum in erythrocytes, SYBR Green DNA, 72 h; series mostly up to 28.7 µM
Procedure, shortened: as §1

CP260 = assay: as above; settings: P. falciparum in erythrocytes, SYBR Green DNA, 72 h; series mostly up to 28.7 µM
Procedure, shortened: as §1

CP262 = assay: as above; settings: P. falciparum in erythrocytes, SYBR Green DNA, 72 h; series mostly up to 28.7 µM
Procedure, shortened: as §1

3',5'-cyclic-AMP phosphodiesterase 4B (Homo sapiens), sequence (Q07343 whole entry, looked up): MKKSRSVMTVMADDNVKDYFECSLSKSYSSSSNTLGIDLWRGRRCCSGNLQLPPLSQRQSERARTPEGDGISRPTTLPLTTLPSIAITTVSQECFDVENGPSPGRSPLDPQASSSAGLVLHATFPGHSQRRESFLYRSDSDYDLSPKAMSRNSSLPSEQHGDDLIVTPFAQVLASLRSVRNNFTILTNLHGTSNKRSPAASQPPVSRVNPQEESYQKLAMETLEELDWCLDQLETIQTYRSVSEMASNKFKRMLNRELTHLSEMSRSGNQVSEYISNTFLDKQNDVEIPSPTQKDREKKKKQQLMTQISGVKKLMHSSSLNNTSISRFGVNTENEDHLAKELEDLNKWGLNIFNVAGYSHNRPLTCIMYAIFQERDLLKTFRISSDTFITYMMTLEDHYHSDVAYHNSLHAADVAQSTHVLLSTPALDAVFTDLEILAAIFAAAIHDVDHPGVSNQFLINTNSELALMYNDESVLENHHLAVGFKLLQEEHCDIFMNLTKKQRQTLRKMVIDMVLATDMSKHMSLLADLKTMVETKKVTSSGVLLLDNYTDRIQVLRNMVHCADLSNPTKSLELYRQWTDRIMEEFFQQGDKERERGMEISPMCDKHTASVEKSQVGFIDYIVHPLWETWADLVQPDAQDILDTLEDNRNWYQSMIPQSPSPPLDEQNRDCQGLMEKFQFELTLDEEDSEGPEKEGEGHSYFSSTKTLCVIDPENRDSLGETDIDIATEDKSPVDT
Cytochrome P450 1A2 (Homo sapiens), sequence (P05177 whole entry, looked up): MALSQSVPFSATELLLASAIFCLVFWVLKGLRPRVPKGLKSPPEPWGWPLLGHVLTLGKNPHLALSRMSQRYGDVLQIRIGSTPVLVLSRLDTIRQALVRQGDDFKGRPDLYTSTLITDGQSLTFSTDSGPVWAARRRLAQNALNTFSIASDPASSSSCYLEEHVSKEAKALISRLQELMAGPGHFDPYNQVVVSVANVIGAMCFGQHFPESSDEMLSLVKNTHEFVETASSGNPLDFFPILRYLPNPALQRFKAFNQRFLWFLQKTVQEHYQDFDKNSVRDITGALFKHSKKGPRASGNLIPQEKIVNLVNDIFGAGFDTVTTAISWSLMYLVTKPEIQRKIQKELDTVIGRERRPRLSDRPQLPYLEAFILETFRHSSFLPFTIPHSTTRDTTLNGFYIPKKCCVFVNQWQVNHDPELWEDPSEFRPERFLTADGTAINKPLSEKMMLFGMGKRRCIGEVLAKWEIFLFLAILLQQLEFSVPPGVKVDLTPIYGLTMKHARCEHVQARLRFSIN

With `C/C=C\C[C@H](C)[C@H](O)[C@H]1C(=O)N[C@@H](CC)C(=O)N(C)CC(=O)N(C)[C@@H](CC(C)C)C(=O)N[C@@H](C(C)C)C(=O)N(C)[C@@H](CC(C)C)C(=O)N[C@@H](C)C(=O)N[C@@H](C)C(=O)N(C)[C@@H](CC(C)C)C(=O)N(C)[C@@H](CC(C)C)C(=O)N(C)[C@@H](C(C)C)C(=O)N1C` the Potency [1] was “inactive”, the Potency [2] was “inactive” and the Potency [3] was “inactive”. The outcome [4] was “inactive”, the Potency [5] was “inactive” and the Potency (3D7) was 3.98 µM (active). The Potency (7G8) was 8.91 µM (active), the Potency (AA1029) was 2.82 µM (active) and the Potency (AS120) was 3.98 µM (active). The Potency (ATS189) was “inactive”, the Potency (ATS95) was 3.55 µM (active) and the Potency (C2A) was 3.55 µM (active). The Potency (CP185) was 3.55 µM (active), the Potency (CP191) was 3.16 µM (active) and the Potency (CP192) was 6.75 µM (active). The Potency (CP194) was 8.49 µM (active), the Potency (CP201) was 6.75 µM (active) and the Potency (CP203) was 13.5 µM (active). For the same compound, the Potency (CP211) was 6.75 µM (active), the Potency (CP215) was 7.57 µM (active) and the Potency (CP217) was 3.16 µM (active). The Potency (CP237) was 4.47 µM (active), the Potency (CP238) was 3.55 µM (active) and the Potency (CP247) was 3.55 µM (active). The Potency (CP250) was 3.55 µM (active), the Potency (CP252) was 3.55 µM (active) and the Potency (CP256) was 3.16 µM (active). The Potency (CP260) was 2.82 µM (active) and the Potency (CP262) was 3.79 µM (active).
